Results taken from PubChem BioAssay (NCI).
About 79,000 compounds went through this panel and 15% of them were active in at least one assay; those are over-represented in the sample as a whole. The source made the active and inactive calls. Rule as the data show it: active = growth inhibition above about 70%; inactive = the rest.

Tests used:
[1] = NCI Yeast Anticancer Drug Screen. Data for the rad50 strain (AID 155);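 also: 0% = growth of vehicle-only cultures of the same strain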; conditions: S. cerevisiae rad50 strain growth inhibition, stronger effect = higher value; at 50.0 µM unless noted
Procedure, shortened: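 Growth of the mutant yeast was measured after compound exposure and referenced to vehicle-treated cultures.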

[2] = NCI Yeast Anticancer Drug Screen. Data for the mec2-1 strain (AID 157); conditions: S. cerevisiae mec2-1 strain, stronger effect = higher value; at 50.0 µM unless noted
Procedure, shortened: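 Growth inhibition is read against vehicle-treated controls after compound exposure of the mec2-1 yeast strain, which is defective in DNA damage repair or cell cycle control.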

[3] = NCI Yeast Anticancer Drug Screen. Data for the sgs1 mgt1 strain (AID 161);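 also: 0% = growth of cultures given vehicle only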; conditions: S. cerevisiae sgs1 mgt1 strain, stronger effect = higher value; at 50.0 µM unless noted
Procedure, shortened: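 Compounds are added to genetically altered yeast, and growth is compared with cultures given vehicle alone to give percent inhibition.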

[4] = NCI Yeast Anticancer Drug Screen. Data for the cln2 rad14 strain (AID 165);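 also: 0% = growth equal to vehicle treated cultures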; conditions: S. cerevisiae cln2 rad14 strain, stronger effect = higher value; at 50.0 µM unless noted
Procedure, shortened: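 Growth inhibition, relative to vehicle-treated controls, is the read-out. The test organism is a yeast strain with defined genetic alterations, cln2 rad14.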

[5] = NCI Yeast Anticancer Drug Screen. Data for the bub3 strain (AID 167); conditions: S. cerevisiae bub3 mutant strain, stronger effect = higher value; at 50.0 µM unless noted
Procedure, shortened: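 Whole-cell yeast assay. The mutant strain was incubated with compounds, and growth inhibition was determined by comparison with vehicle-treated cells.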

[6] = NCI Yeast Anticancer Drug Screen. Data for the mlh1 rad18 strain (AID 175); conditions: S. cerevisiae mlh1 rad18 strain growth inhibition, stronger effect = higher value; at 50.0 µM unless noted
Procedure, shortened: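 Cells of a genetically altered yeast strain, deficient in DNA damage repair, were treated with compound. Their growth was then compared with that of vehicle-treated cultures to give inhibition.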

Measured: growth inhibition

CCc1ccc(NC(=O)c2ccc(Cl)cc2Cl)cc1
inactive: [1] 4.9% | [2] 34.5% | [3] 7.7% | [4] 2.95% | [5] 11.8% | [6] 0.95%

Cc1noc(NC(=O)Nc2ccccc2F)c1C#N
inactive: [1] -24.3% | [2] -10.4% | [3] -33.1% | [4] 26.9% | [5] -15.9% | [6] -2.25%

CN(N)c1nc(N)c(C#N)c(C#N)c1C#N
inactive: [1] -16.8% | [2] -22.5% | [3] -4.9% | [4] 11.7% | [5] -2.65% | [6] 3.9%

CCC(C)C(NC(=O)Cc1ccccc1)C(=O)O (stereo unspecified)
inactive: [1] 4.55% | [2] -9.45% | [3] -4.1% | [4] -23.2% | [5] 8.95% | [6] 5.75%

O=C(O)COc1ccc(F)cc1F
inactive: [1] -22.5% | [2] -3.05% | [3] 1.65% | [4] -31.4% | [5] 0.95% | [6] -16.4%

O=C(/C=C/c1ccc(-c2ccccc2)cc1)c1ccccc1
inactive: [1] -16.7% | [2] -24.8% | [3] 7.75% | [4] -3.3% | [5] -20.6% | [6] -17.6%

OC(COc1cccc(C(F)(F)F)c1)CN1CCN(c2cccc(F)c2)CC1 (stereo unspecified)
active: [1] 98.7% | [2] 99% | [3] 99.1% | [4] 97.9% | [5] 98.7% | [6] 99%

O=C(c1cccc(C(=O)N2CCOCC2)n1)N1CCOCC1
inactive: [1] -9.95% | [2] 17.1% | [3] -3.5% | [4] -19.4% | [5] 5.15% | [6] 7.15%

CCC1=C(c2ccc(OC)cc2)CC[C@@]2(CCNC2=O)[C@@H]1C
inactive: [1] 4.8% | [2] -0.2% | [3] -5.45% | [4] 14.3% | [5] 3.8% | [6] 8.8%

O=C(O)C(F)(F)C(F)(F)C(F)(F)F
inactive: [1] 5.95% | [2] -2.3% | [3] -6.75% | [4] 14.6% | [5] 1.15% | [6] 3.25%

CC1=CC(=O)CC(C)(C)C1
inactive: [1] 1.45% | [2] 5.95% | [3] -1.7% | [4] 6.4% | [5] 17.1% | [6] 3.45%

c1ccc2cnncc2c1
inactive: [1] 0.35% | [2] -0.55% | [3] -11.8% | [4] 4.35% | [5] 11.7% | [6] 0.25%

C=CCN(N=O)C(=O)N(CCCCC(NC(C)=O)C(=O)NCc1ccccc1)Cc1ccccc1 (stereo unspecified)
inactive: [1] -0.95% | [2] -13.1% | [3] -21.4% | [4] -26.5% | [5] -22.3% | [6] -17.1%

COc1ccc(/C=N\NC(=O)c2cnccn2)cc1
inactive: [1] 9.15% | [2] 10.8% | [3] 5.35% | [4] 1.4% | [5] 15.7% | [6] 11.1%

Cc1ccc(S(=O)(=O)N2C(=O)CCC2C(=O)O)cc1 (stereo unspecified)
inactive: [1] -0.95% | [2] -5.65% | [3] 10.6% | [4] -17.1% | [5] 2.2% | [6] 2.7%

CCCCN1C(=O)NC(Cc2ccccc2)C1=O (stereo unspecified)
inactive: [1] -13.2% | [2] -1.35% | [3] -13.2% | [4] 4.95% | [5] -1.9% | [6] -12.5%

CC[N+]1(CC)CCOC(=O)C1
inactive: [1] -15.8% | [2] -2.6% | [3] -3.9% | [4] 22.9% | [5] -19.4% | [6] -26.9%

Cc1ccc(S(=O)(=O)N(C)CCCC#N)cc1
inactive: [1] -11.4% | [2] -16.3% | [3] 6.2% | [4] -3.1% | [5] -6.6% | [6] -19.6%

CCOC(=O)CC(CC(=O)OCC)NC(=O)c1ccc(N(C)C(=O)OCc2ccccc2)cc1
inactive: [1] 40.1% | [2] 5.55% | [3] 34.9% | [4] 32.9% | [5] 14.7% | [6] 39.9%

O=C1Cc2c(-c3ccc(Cl)cc3)cc(-c3ccccc3)nc2-c2ccccc2N1
inactive: [1] -16.9% | [2] -17.8% | [3] -10.9% | [4] 4.95% | [5] -11.2% | [6] -52%

Cc1c(NC(=S)NC(=O)c2ccc([N+](=O)[O-])cc2)c(=O)n(-c2ccccc2)n1C
inactive: [1] 19.6% | [2] 5.7% | [3] 16.2% | [4] 17.9% | [5] 32.9% | [6] 18.6%

COc1ccc(/C=C/C(=O)c2sc(Nc3ccc([N+](=O)[O-])cc3)nc2C)cc1
inactive: [1] 39.2% | [2] 7.45% | [3] 5.35% | [4] 36.8% | [5] 27.5% | [6] 46.4%

C=CCCCCCCCCCCCCCCCC
inactive: [1] -24% | [2] -49% | [3] -23.1% | [4] -13.2% | [5] -27.6% | [6] -9.2%

CC1(O)CCCC1(C)O (stereo unspecified)
inactive: [1] -29.1% | [2] -21.1% | [3] -19.1% | [4] -38.9% | [5] -21.7% | [6] -23.8%

O=C(O)c1cccc(-c2ccccc2)c1O.O=C(O)c1cccc(-c2ccccc2)c1O.[Cu]
inactive: [1] 41.2% | [2] 39.5% | [3] 21.6% | [4] 2.6% | [5] 33.9% | [6] 32.4%

c1ccc(C2=NN(c3ccccc3)CC2)cc1
inactive: [1] -8.3% | [2] -3.15% | [3] 0.4% | [4] 9.25% | [5] 9.35% | [6] 2.05%

CN=C1CC2c3cc(OC)c(OC)cc3CCN2C2=C1C(=O)CC(C)(C)C2 (stereo unspecified)
inactive: [1] 17.1% | [2] 18.5% | [3] 15.1% | [4] -19% | [5] 36.4% | [6] 16.6%

CC(O)C1(O)CCCCC1 (stereo unspecified)
inactive: [1] -11.8% | [2] -1.95% | [3] -2.05% | [4] -29.6% | [5] -13.2% | [6] -14.8%

CC(CN(CP(=O)([O-])[O-])CP(=O)([O-])[O-])N(CP(=O)([O-])[O-])CP(=O)([O-])[O-].N.N.[Pt+2] (stereo unspecified)
inactive: [1] -18.6% | [2] -20.5% | [3] -18.9% | [4] 23.6% | [5] 9.9% | [6] -10.8%

CC(=O)N(C)c1ccc(NC(=O)C2CCCCC2C(=O)O)cc1 (stereo unspecified)
inactive: [1] 6.95% | [2] 8.6% | [3] 6.2% | [4] 3.65% | [5] 22.2% | [6] -14.2%

C=C1C(=O)OC2CC(C)C(/C=C/C(C)=O)=CCC12 (stereo unspecified)
inactive: [1] -7.45% | [2] -7.6% | [3] -19.9% | [4] -12.5% | [5] -43% | [6] -99.8%

C[C@@]1([N+](=O)[O-])CC2CCC1C2 (stereo partly specified)
inactive: [1] -3.9% | [2] -12.5% | [3] -16.4% | [4] -6.45% | [5] 2.55% | [6] -9.55%

CCOC(=O)c1[nH]cc(C(=O)O)c1C
inactive: [1] 15.3% | [2] 0.15% | [3] 6.05% | [4] -44.7% | [5] 1.25% | [6] 17.2%

CC(=O)Oc1ccc(Cc2ccccc2)cc1
inactive: [1] 47% | [2] 33.5% | [3] 48.2% | [4] -49.2% | [5] 32.9% | [6] 49.1%

O=[N+]([O-])c1cc(F)ccc1S(=O)(=O)c1ccccc1
inactive: [1] 31.6% | [2] -40.5% | [3] 7.8% | [4] 1.85% | [5] -23.2% | [6] 0.65%

CCOC(=O)C1C(=O)CC(C)(O)C(C(=O)OCC)C1c1ccc(OC)cc1 (stereo unspecified)
inactive: [1] -27.4% | [2] 2.55% | [3] 8.65% | [4] -5.95% | [5] -2% | [6] 21.8%

CC(=O)[C@@]1(O)CC[C@H]2[C@@H]3CC=C4C[C@@H](Cl)CC[C@]4(C)[C@H]3CC[C@@]21C
inactive: [1] -16.9% | [2] 4.85% | [3] 13.8% | [4] -2.75% | [5] 8.5% | [6] 7.1%

COc1ccc2cc3n(c(=O)c2c1OC)CCc1cc2c(cc1-3)OCO2
inactive: [1] 11.9% | [2] -20.7% | [3] 14.2% | [4] 25.4% | [5] 2.8% | [6] -0.45%

CC(C)N1CCN(c2ccncc2S(=O)(=O)N2CCCC2)CC1
inactive: [1] 2.7% | [2] 4.8% | [3] -4.65% | [4] -33.9% | [5] 1.35% | [6] 8.4%

CC(C)N(C(=O)c1ccc(C(=O)N(c2ccccc2)C(C)C)cc1)c1ccccc1
inactive: [1] -40.5% | [2] -7.45% | [3] -1.25% | [4] 36% | [5] -3.45% | [6] 14.4%

CCCCCCCCCCCCCCCCCC(=O)N1CCN(C(=O)CCCCCCCCCCCCCCCCC)C1
inactive: [1] 30.4% | [2] -18.3% | [3] -4.3% | [4] -19.2% | [5] -1.25% | [6] 1.05%
